Values joined by “and” are separate entries in the source; they are usually repeats but may differ in a detail not shown here. Equal values may be shown once. Results filed as inconclusive are left out. Active and inactive are the calls of the source. The call rests on the fitted dose curve; in most records, active means well fitted activation curve with a large enough effect; inconclusive means small, poorly fitted or top-dose-only effect; inactive means flat fitted curve, though single readings scatter.
What follows are compounds tested against Pyruvate kinase PKM (Homo sapiens) (UniProt P14618) (assay: Confirmation Concentration-Response Assay for Activators of Human Muscle isoform 2 Pyruvate Kinase: for Probe SAR). Conditions: purified PKM2, ATP generation, Kinase-Glo luminescence; series mostly up to 57.5 µM.
Pyruvate kinase PKM (Homo sapiens), sequence (P14618 whole entry, looked up, canonical isoform): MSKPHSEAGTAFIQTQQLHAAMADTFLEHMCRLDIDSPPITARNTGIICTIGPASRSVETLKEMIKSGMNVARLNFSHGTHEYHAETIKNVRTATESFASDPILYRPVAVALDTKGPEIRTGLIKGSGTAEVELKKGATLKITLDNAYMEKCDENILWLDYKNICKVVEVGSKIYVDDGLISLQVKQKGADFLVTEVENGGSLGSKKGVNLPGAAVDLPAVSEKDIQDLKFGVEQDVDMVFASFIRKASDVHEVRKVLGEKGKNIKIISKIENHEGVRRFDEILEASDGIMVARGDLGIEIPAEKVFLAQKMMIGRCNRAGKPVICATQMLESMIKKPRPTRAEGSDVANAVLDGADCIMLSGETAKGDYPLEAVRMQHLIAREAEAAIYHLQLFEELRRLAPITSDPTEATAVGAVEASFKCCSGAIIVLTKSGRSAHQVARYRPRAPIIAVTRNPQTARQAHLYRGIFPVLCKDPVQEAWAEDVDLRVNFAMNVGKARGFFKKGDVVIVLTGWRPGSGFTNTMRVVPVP
From the text: NIH Chemical Genomics Center [NCGC]
Matthew G. Vander Heiden, M.D., Ph.D. [Harvard Medical School, 77 Avenue Louis Pasteur, Boston, MA 02115]
Human pyruvate kinase muscle 2 (hPK-M2) enzyme was supplied as a highly purified (>95% pure) preparation from Harvard Medical School and assayed for its ability to generate ATP from ADP using phosphoenolpyruvate (PEP) as a substrate. ATP generation was detected in a coupled reaction by luciferase-mediated luminescence, an ATP-dependent process. […] The enzyme was assayed at an intermediate level of activity to screen for both inhibitors and activators.
NCGC Assay Protocol Summary:
Three uL of substrate mix (at r.t.) in assay buffer (50 mM Imidazole pH7.2, 50 mM KCl, 7 mM MgCl2, 0.01% Tween 20, 0.05% BSA) was dispensed into white solid bottom 1,536 well microtiter plates so that the final concentrations of substrates in the assay were 0.1 mM ADP and 0.5 mM PEP. 23 nL of compound were delivered by a pin tool and 1 uL of enzyme mix (final concentration of 0.1 nM) in assay buffer (4 degree Celsius) was added. Plates were incubated at room temperature for 1 hour. Two uL of detection mix (Kinase-Glo, Promega; at 4 degree Celsius protected from light) was added and luminescence read by a ViewLux (Perkin Elmer) at 1 second exposure/plate. Data were normalized to the uninhibited (column 3) and AC100 inhibition (no enzyme in column 2). To monitor activation, the first column contained a titration of the activator, NCGC00031955-03 (16-point 1:2 dilutions in duplicate starting at 57 uM) and the first 16 rows of column 4 contained 57 uM of NCGC00031955-03.
Further: nearly all actives have a fitted effect of over 60% in size.
Potency means the concentration at half of the fitted maximal effect.

Potency, inactive:
O=C1c2ccccc2C(=O)N1Cc1ccccn1
Cc1ccccc1OC1=NS(=O)(=O)c2ccccc21
O=S1(=O)N=C(Sc2ccc3c(c2)OCCO3)c2ccccc21
COc1ccc(N2C(=O)c3ccccc3S2(=O)=O)cc1
O=[S+]1([O-])N=C(Oc2cccnc2)c2ccccc21
COc1cccc(N2C(=O)c3ccccc3C2=O)n1
COC(=O)c1ccccc1S(=O)(=O)Nc1ccc(OC)cc1
O=S1(=O)N=C(Sc2cccc3cccnc23)c2ccccc21
Fc1ccccc1-c1ccc(-c2nc3ccc(Cl)cn3c2Nc2ccc(Cl)cc2)o1
O=C1c2ccccc2C(=O)N1c1ccc(O)cc1
Cc1ccc2nc(-c3cccs3)c(Nc3ccccc3)n2c1
Cc1ccc(NS(=O)(=O)c2ccc(N3CCCC3=O)cc2)cc1C
Cc1ccc2nc(-c3ccc(C)o3)c(Nc3ccc(F)cc3)n2c1
O=C1c2ccccc2C(=O)N1c1cc(=O)c2ccccc2[nH]1
O=C1c2ccccc2C(=O)N1c1cccc(=O)[nH]1
Cc1ccc(Nc2c(-c3ccsc3)nc3cccc(C)n23)cc1
O=C1c2ccccc2C(=O)N1c1ccc(Cl)cc1
COc1ccc(OC2=NS(=O)(=O)c3ccccc32)cc1
O=C1c2ccccc2C(=O)N1c1cccc2cccnc12
COc1ccc(O)cc1
O=C1CCc2cc(S(=O)(=O)Nc3ccc(-c4ccccc4)cc3)ccc2N1
O=S1(=O)N=C(OCc2ccccc2)c2ccccc21
O=C1CCc2cc([S+](=O)([O-])Nc3ccc(N[S+](=O)([O-])c4ccc5c(c4)CCC(=O)N5)cc3)ccc2N1
O=C1c2ccccc2C(=O)N1c1cccc2ccncc12
N#Cc1ccccc1OC1=NS(=O)(=O)c2ccccc21

Potency, active:
Cc1ccccc1NS(=O)(=O)c1ccc2c(c1)CCC(=O)N2 11.6 µM
O=C1CCc2cc(S(=O)(=O)Nc3cccc(Br)c3)ccc2N1 0.259 µM
O=C(O)c1ccccc1SC1=NS(=O)(=O)c2ccccc21 32.6 µM [inhibitor]
COc1cc(F)c(S(=O)(=O)N2CCCN(S(=O)(=O)c3ccc4c(c3)OCCO4)CC2)c(F)c1 0.058 µM
CC(=O)Nc1ccc(S(=O)(=O)N2CCCN(S(=O)(=O)c3ccc4c(c3)OCCO4)CC2)cc1 4.11 µM
O=C1CCc2cc(Cl)c(S(=O)(=O)Nc3ccc(Cl)c(Cl)c3)cc2N1 0.073 µM
Cc1cc2c(s1)c1cnn(Cc3c(Cl)ccc(C)c3F)c(=O)c1n2C 1.26 µM
CC(=O)Nc1cccc(S(=O)(=O)N2CCN(S(=O)(=O)c3ccc4c(c3)OCCO4)CC2)c1 1.03 µM
O=C1CCc2cc(S(=O)(=O)Nc3cccc(Cl)c3)ccc2N1 0.41 µM
O=C1CCc2cc(S(=O)(=O)Nc3ccc4ccccc4c3)ccc2N1 5.17 µM
Cc1ccc(NS(=O)(=O)c2cc3c(cc2Br)NC(=O)CO3)cc1C 18.3 µM
COc1cccc(NS(=O)(=O)c2ccc3c(c2)CCC(=O)N3)c1 5.17 µM
COc1cc(F)c(S(=O)(=O)N2CCCN(S(=O)(=O)c3cccc(N)c3)CC2)c(F)c1 1.16 µM and 1.46 µM
CNc1cccc(S(=O)(=O)N2CCCN(S(=O)(=O)c3ccc4c(c3)OCCO4)CC2)c1 0.103 µM
COc1cc(F)c(S(=O)(=O)N2CCN(S(=O)(=O)c3ccco3)CC2)c(F)c1 0.183 µM

Reference: PubChem BioAssay AID2533 (National Center for Advancing Translational Sciences (NCATS), 2010)
